The values that follow come from PubChem BioAssay AID624354 (Sanford-Burnham Center for Chemical Genomics, 2012).

Values joined by “and” are separate entries in the source; they are usually repeats but may differ in a detail not shown here. Identical values can stand only once. The whole screen tested about 360,000 compounds, of which about 3,800 (1.1%) were called active. The sample as a whole holds a higher share of actives than the screen did. A number with no mark means an inactive call.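 How the source made its calls: active means compounds causing at least 50% loss of cell viability in the single-dose screen, relative to plate controls; inactive means the rest.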

This test can be described thus: TRAIL-exposed caspase-8 expressing cell killing – NB7+C8 cells, ATPlite luminescence, TRAIL sensitizer project, primary screen (AID 624354). Particulars: at 10 µM, hits give high values. Background: In ATP-based viability assays light output follows the ATP content of the culture.
On to `CNC(=O)O/N=C(\N)Cc1csc2ccc(Cl)cc12`, for which the inhibition (viability loss, TRAIL sensitization) was 70.7% (active).
For `COc1ccc(-n2c(O)c(C(C)=Nc3ccc4c(c3)CCC4)c(=O)[nH]c2=O)cc1`, the inhibition (viability loss, TRAIL sensitization) is 7.82%.
In the case of `O=Cc1cn(Cc2ccc(F)cc2Cl)c2ccccc12` it was 17.7%.
For `C=C(C)C1(CCCC)C(=O)NC(=S)NC1=O`, the inhibition (viability loss, TRAIL sensitization) was 6.23%.
For the molecule `COc1ccccc1CN1CCN(C(=O)Cc2ccccc2)CC1`, the inhibition (viability loss, TRAIL sensitization) was -10.1%.
For `Cc1cc2ccccn2c1C(C[N+](=O)[O-])c1c(F)cccc1Cl` (stereo not given), the inhibition (viability loss, TRAIL sensitization) is -0.261%.
With `CC(=O)OC1C2(CC3N4C(=O)C5(CO)SSC4(CC31O)C(=O)N5C)OC(C)C(C)(C)C2=O` (stereo not given) the figure was 84.2% (active).
Turning to `Cc1ncoc1C(=O)NCC1=C(c2cccc3ccccc23)C[C@@H]2CC[C@H]1N2Cc1ccco1`, the inhibition (viability loss, TRAIL sensitization) is 14.8%.
In the case of `COc1ccccc1N1CCN(C(CNC(=O)Oc2ccccc2)c2cccnc2)CC1` (stereo not given), the inhibition (viability loss, TRAIL sensitization) is -5.13%.
With `OC(Cn1c2ccccc2c2ccccc21)C[n+]1ccccc1` (stereo not given), the inhibition (viability loss, TRAIL sensitization) is -9.29%.
Consider `COc1cccc(-c2nc3ccc(N4CCN(C)CC4)cc3[nH]2)c1`, for which the inhibition (viability loss, TRAIL sensitization) is 86.3% (active).
With `CCC1(CC(C)c2ccccc2)C(=O)NC(=O)NC1=O` (stereo not given), the inhibition (viability loss, TRAIL sensitization) is -15.1%.
`CC1CNCCN1c1ccc(Cl)cc1` (stereo not given): the inhibition (viability loss, TRAIL sensitization) is -10.4%.
Take `O=c1[nH]c(CN2CC=C(c3ccccc3)CC2)nc2scc(-c3cccs3)c12`: the inhibition (viability loss, TRAIL sensitization) is -10.4%.
In the case of `CC(C)Nc1nc(Cl)nc(NC(C)C)n1` it was -4.77%; in that of `CN(C)C(=O)Oc1cc(OC(=O)N(C)C)cc(C(O)CNC(C)(C)C)c1` (stereo not given), -5.27% and 5.89%.
With `CCC(=O)c1ccc(OCC(=O)N2CCN(CC(=O)Nc3ccc(C)cc3)CC2)cc1` the figure was 1.16%; with `CCCCCCCCCCCCn1ccc(=N)cc1`, 62.5% (active).
With `CCC/C(=N\O)c1c[nH]c2ccccc12` the figure was -8.01%; with `C/C(=N/O)c1ccc2ccc3ccccc3c2c1`, 0.44%; with `CCOc1ccc(-c2cc(C)[n+](CCN(CC)CC)c(-c3ccc(OCC)cc3)c2)cc1`, 64.8% (active).
With `CNC(=O)O/N=C(\N)Cc1csc2ccccc12`, the inhibition (viability loss, TRAIL sensitization) is -3.67%.
In the case of `C[C@]12CC[C@H](O)C[C@H]1CC[C@@H]1C2CC[C@]2(C)[C@@H](C3=CC(=O)OC3)[C@@H](O)C[C@]12O` (stereo not given in full) it was 48.7%; in that of `COC1C(O)C(C)OC(OC2CCC3(C=O)C(CCC4C3CCC3(C)C(C5=CC(=O)OC5)CCC43O)C2)C1O` (stereo not given), 74.4% (active); in that of `CN1CCc2cc3c(cc2[C@H]1[C@@H]1OC(=O)c2c1ccc1c2OCO1)OCO3`, -20.1%.
With `Cc1ccc(Cn2c(C)c3cnn(CC(=O)N4CCC5(CC4)OCCO5)c(=O)c3c2C)cc1` the figure was 2.81%; with `O=C(O)C1CSC(c2cccnc2)N1` (stereo not given), -7.34%; with `CCC(=O)CC(c1ccc([N+](=O)[O-])cc1)c1c(O)c2ccccc2oc1=O` (stereo not given), 4.29%.
For `Nc1ccc(Cc2ccc(N)c(Cl)c2)cc1Cl`, the inhibition (viability loss, TRAIL sensitization) is 2.29%.
On to `CCN1CCN(Cc2cc(OC)c3c(c2)OCO3)CC1`, for which the inhibition (viability loss, TRAIL sensitization) is 3.55%.
Take `C=CCN1C(=O)NC(=O)/C(=C/c2ccc(OCC(=O)Nc3ccc(C)cc3)cc2)C1=O`: the inhibition (viability loss, TRAIL sensitization) was 6.1%.
Take `CN1C2C=C(N(C(=O)c3ccc(Cl)cc3)c3ccccc3)CC1CC2` (stereo not given): the inhibition (viability loss, TRAIL sensitization) was -8.37%.
On to `CCOC(=O)[C@]12Cc3cc(OC)ccc3[C@H]1N(C(C)C)C(=O)c1ccccc12`, for which the inhibition (viability loss, TRAIL sensitization) was 39.4%.
On to `CCOC(=O)[C@]12Cc3ccccc3[C@H]1N(C1CCCCC1)C(=O)c1cc(OC)ccc12`, for which the inhibition (viability loss, TRAIL sensitization) is 79.1% (active).
On to `C=Cn1ccnc1P(=S)(c1cc(N(CC)CC)ns1)c1nccn1C=C`, for which the inhibition (viability loss, TRAIL sensitization) was -19.8%.
